Reference: ChEMBL document CHEMBL2218924, “A broad activity screen in support of a chemogenomic map for kinase signalling research and drug discovery” (Biochem J, 2013)

Each compound was assayed against Tyrosine-protein kinase Lyn (Homo sapiens) (UniProt P07948). Details: at 1 µM.
Sequence of Tyrosine-protein kinase Lyn (Homo sapiens) (P07948 2-512 limits assumed): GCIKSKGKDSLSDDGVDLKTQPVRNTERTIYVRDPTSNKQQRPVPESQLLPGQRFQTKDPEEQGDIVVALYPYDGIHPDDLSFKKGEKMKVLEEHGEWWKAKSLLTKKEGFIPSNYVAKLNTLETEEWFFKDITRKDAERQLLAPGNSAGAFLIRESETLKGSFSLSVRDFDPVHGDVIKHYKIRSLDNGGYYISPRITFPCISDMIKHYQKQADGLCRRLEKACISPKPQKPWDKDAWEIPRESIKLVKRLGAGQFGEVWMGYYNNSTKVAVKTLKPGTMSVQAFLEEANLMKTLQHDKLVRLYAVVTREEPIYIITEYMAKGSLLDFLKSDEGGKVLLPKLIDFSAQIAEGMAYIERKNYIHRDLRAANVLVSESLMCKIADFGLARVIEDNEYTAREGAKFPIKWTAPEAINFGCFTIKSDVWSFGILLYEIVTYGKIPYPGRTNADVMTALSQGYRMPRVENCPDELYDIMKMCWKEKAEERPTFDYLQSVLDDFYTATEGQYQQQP

Q: CCC(=O)Nc1ccc2ncnc(Nc3cccc(Br)c3)c2c1 was tested. Which residual activity did it give?
A: The residual activity was 28%.

Q: Which residual activity does the source give for O=C(Nc1cccc(Nc2cc(Nc3cccc(C(F)(F)F)c3)ncn2)c1)C1CC1 here?
A: Its residual activity is 62%.

Q: With O=[N+]([O-])c1ccc(-c2nc(-c3ccc(F)cc3)c(-c3ccncc3)[nH]2)cc1 as the compound, how does the residual activity read?
A: The residual activity was 75%.

Q: For O=c1c2ccccc2[nH]c(=S)n1CCN1CCC(=C(c2ccc(F)cc2)c2ccc(F)cc2)CC1, which residual activity is on record?
A: Its residual activity is 83%.

Q: Which residual activity does the source give for COc1cc2ncnc(Nc3ccc(NC(=O)c4ccccc4)cc3)c2cc1OC here?
A: The residual activity was 32%.

Q: Which residual activity does the source give for COc1ccc(OC)c2c(=S)c3ccccc3[nH]c12 here?
A: The residual activity was 80%.

Q: With O=C(O)c1ccc2c3c1cccc3c(=O)n1c3ccccc3nc21 as the compound, how does the residual activity read?
A: Its residual activity is 96%.

Q: With Cn1cnc2cc3c(Nc4cccc(Br)c4)ncnc3cc21 as the compound, how does the residual activity read?
A: Its residual activity is 8%.

Q: COc1ccc(S(=O)(=O)N(CCO)c2ccccc2CN(C)C/C=C/c2ccc(Cl)cc2)cc1 was tested. Which residual activity did it give?
A: The residual activity was 97%.

Q: For CNc1cc2c(Nc3cccc(Br)c3)ncnc2cn1, which residual activity is on record?
A: The residual activity was 10%.

Q: How did the residual activity turn out when COc1cc2ncnc(N3CCN(C(=O)Nc4ccc(Oc5ccccc5)cc4)CC3)c2cc1OC was run?
A: Its residual activity is 98%.

Q: For O=C(Nc1cccc(Nc2nccc(Nc3cccc(C(F)(F)F)c3)n2)c1)C1CC1, which residual activity is on record?
A: Its residual activity is 41%.

Q: How did the residual activity turn out when c1ccc(-c2n[nH]cc2-c2ccnc3ccccc23)nc1 was run?
A: Its residual activity is 90%.

Q: O=c1cc(-c2cccc3c2Sc2ccccc2S3)oc(N2CCOCC2)c1 was tested. Which residual activity did it give?
A: Its residual activity is 92%.

Q: For O=Nc1c(-c2c(O)[nH]c3ccccc23)[nH]c2ccccc12, which residual activity is on record?
A: The residual activity was 8%.

Q: For Nc1n[nH]c2nnc(-c3c(-c4ccccc4)nn4ccccc34)cc12, which residual activity is on record?
A: Its residual activity is 66%.

Q: With CC(=O)O/N=C1\C(=C2\C(=O)Nc3cc(Br)ccc32)Nc2ccccc21 as the compound, how does the residual activity read?
A: The residual activity was 12%.

These compounds were tested against Tyrosine-protein kinase Lyn (Homo sapiens) (UniProt P07948). Details: at 10 µM.

Q: With NC(=O)c1ccc2[nH]c(-c3ccc(Oc4ccc(Cl)cc4)cc3)nc2c1 as the compound, how does the residual activity read?
A: Its residual activity is 88%.

Q: With Cc1nc(-c2ccccc2)c(-c2ccncc2)o1 as the compound, how does the residual activity read?
A: The residual activity was 0%.

Q: Which residual activity does the source give for CCOc1cc2ncnc(Nc3cccc(Br)c3)c2cc1OCC here?
A: Its residual activity is 1%.

Q: CC(C)n1cnc2/c(=N/c3cccc(Cl)c3)nc(NCCO)[nH]c21 was tested. Which residual activity did it give?
A: Its residual activity is 2%.

Q: With Nc1nc(Nc2ccc(S(N)(=O)=O)cc2)nn1C(=S)Nc1c(F)cccc1F as the compound, how does the residual activity read?
A: Its residual activity is 1%.

Q: For Cc1ccc(S(=O)(=O)/C=C/C#N)cc1, which residual activity is on record?
A: The residual activity was 94%.

Q: With Ic1cccc(CSc2nnc(-c3ccncc3)o2)c1 as the compound, how does the residual activity read?
A: The residual activity was 47%.

Q: For O=C1NC(=O)c2c1c1c3ccccc3[nH]c1c1[nH]c3cc(Br)ccc3c21, which residual activity is on record?
A: The residual activity was 69%.

Q: O=C1NC(=O)/C(=C\c2ccc3nccnc3c2)S1 was tested. Which residual activity did it give?
A: Its residual activity is 89%.

Q: For CCN(CC)CCCCN1c2ccccc2Oc2ccc(Cl)cc21, which residual activity is on record?
A: Its residual activity is 67%.

Q: COc1cccc(-c2cc(=O)c3ccccc3o2)c1N was tested. Which residual activity did it give?
A: Its residual activity is 80%.

Q: Which residual activity does the source give for O=C1c2ccccc2-[n+]2ccc3c([nH]c4ccccc43)c21 here?
A: Its residual activity is 65%.

Q: How did the residual activity turn out when Oc1ccc(-c2nc(-c3ccc(F)cc3)c(-c3ccncc3)[nH]2)cc1 was run?
A: Its residual activity is 11%.

Q: How did the residual activity turn out when Cc1nc2cc3nc(-c4cccs4)cnc3cc2n1C was run?
A: The residual activity was 32%.

Q: With COc1ccc(C(=O)Nc2sc3c(c2C(N)=O)CCCC3)cc1OC as the compound, how does the residual activity read?
A: The residual activity was 46%.

Q: Cn1cc(/C=C2\C(=O)Nc3ccc(S(N)(=O)=O)cc32)c2ccccc21 was tested. Which residual activity did it give?
A: The residual activity was 1%.

Q: For Nc1ccc2ncnc(NCCc3ccc(Oc4ccccc4)cc3)c2c1, which residual activity is on record?
A: The residual activity was 11%.

Q: Which residual activity does the source give for CO[C@H]1C[C@@H]2CC[C@@H](C)[C@@](O)(O2)C(=O)C(=O)N2CCCC[C@H]2C(=O)O[C@H]([C@H](C)C[C@@H]2CC[C@@H](O)[C@H](OC)C2)CC(=O)[C@H](C)/C=C(\C)[C@@H](O)[C@@H](OC)C(=O)[C@H](C)C[C@H](C)/C=C/C=C/C=C/1C here?
A: Its residual activity is 131%.

Q: For CCC(=O)Nc1ccc2ncnc(Nc3cccc(Br)c3)c2c1, which residual activity is on record?
A: The residual activity was 5%.

Q: O=C(Nc1cccc(Nc2cc(Nc3cccc(C(F)(F)F)c3)ncn2)c1)C1CC1 was tested. Which residual activity did it give?
A: The residual activity was 18%.

Q: O=[N+]([O-])c1ccc(-c2nc(-c3ccc(F)cc3)c(-c3ccncc3)[nH]2)cc1 was tested. Which residual activity did it give?
A: The residual activity was 23%.

Q: How did the residual activity turn out when O=c1c2ccccc2[nH]c(=S)n1CCN1CCC(=C(c2ccc(F)cc2)c2ccc(F)cc2)CC1 was run?
A: Its residual activity is 46%.

Q: How did the residual activity turn out when COc1cc2ncnc(Nc3ccc(NC(=O)c4ccccc4)cc3)c2cc1OC was run?
A: The residual activity was 6%.

Q: COc1ccc(OC)c2c(=S)c3ccccc3[nH]c12 was tested. Which residual activity did it give?
A: The residual activity was 84%.

Q: Which residual activity does the source give for O=C(O)c1ccc2c3c1cccc3c(=O)n1c3ccccc3nc21 here?
A: The residual activity was 87%.

Q: For Cn1cnc2cc3c(Nc4cccc(Br)c4)ncnc3cc21, which residual activity is on record?
A: Its residual activity is 2%.

Q: Which residual activity does the source give for COc1ccc(S(=O)(=O)N(CCO)c2ccccc2CN(C)C/C=C/c2ccc(Cl)cc2)cc1 here?
A: Its residual activity is 65%.

Q: Which residual activity does the source give for CNc1cc2c(Nc3cccc(Br)c3)ncnc2cn1 here?
A: Its residual activity is 5%.

Q: For COc1cc2ncnc(N3CCN(C(=O)Nc4ccc(Oc5ccccc5)cc4)CC3)c2cc1OC, which residual activity is on record?
A: Its residual activity is 100%.

Q: How did the residual activity turn out when O=C(Nc1cccc(Nc2nccc(Nc3cccc(C(F)(F)F)c3)n2)c1)C1CC1 was run?
A: Its residual activity is 6%.

Q: Which residual activity does the source give for c1ccc(-c2n[nH]cc2-c2ccnc3ccccc23)nc1 here?
A: The residual activity was 24%.

Q: O=c1cc(-c2cccc3c2Sc2ccccc2S3)oc(N2CCOCC2)c1 was tested. Which residual activity did it give?
A: Its residual activity is 86%.

Q: For O=Nc1c(-c2c(O)[nH]c3ccccc23)[nH]c2ccccc12, which residual activity is on record?
A: Its residual activity is 2%.

Q: Nc1n[nH]c2nnc(-c3c(-c4ccccc4)nn4ccccc34)cc12 was tested. Which residual activity did it give?
A: The residual activity was 33%.

Q: CC(=O)O/N=C1\C(=C2\C(=O)Nc3cc(Br)ccc32)Nc2ccccc21 was tested. Which residual activity did it give?
A: The residual activity was 4%.
